Assay results reported in PubChem BioAssay (NCATS).
Inconclusive results are not listed. Activity calls are given as the source filed them. Calls follow the shape of the dose curve; as a rule, active = well fitted curve in the direction sought with a large enough effect; inconclusive = small, poorly fitted or top-dose-only effect, or another doubt; inactive = no such curve, though single readings can be large; an effect the other way counts as inactive or inconclusive.

Experiments:
[1] = Quantitative High-Throughput drug screen in 47 multiple myeloma cell lines against the NCATS MIPE library collection: JIM3_ECACC cell viability assay (AID 1918963; also: nearly all actives have a fitted effect of over 35% in size; also: potency is read from the fitted curve at half-maximal effect)
Procedure, shortened: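 qHTS of the MIPE 4.0 collection: 500 myeloma cells/well, 48 h drug exposure at 37C in 5% CO2, then CellTiter-Glo for 5 min at room temperature before luminescence reading.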

[2] = Quantitative High-Throughput drug screen in 47 multiple myeloma cell lines against the NCATS MIPE library collection: JJN3_DSMZ cell viability assay (AID 1918966; also: nearly all actives have a fitted effect of over 50% in size; also: potency is read from the fitted curve at half-maximal effect)
Procedure, shortened: (§1)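 CellTiter-Glo ATP luminescence gave viability after 48 h compound treatment at 37C of 500 multiple myeloma cells per well. Normalisation used DMSO-only wells as 100% and media-only wells as 0% viability; primary qHTS of approved and investigational drugs.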

[3] = Quantitative High-Throughput drug screen in 47 multiple myeloma cell lines against the NCATS MIPE library collection: H1112_PLB cell viability assay (AID 1918967; also: nearly all actives have a fitted effect of over 30% in size; also: potency is read from the fitted curve at half-maximal effect)
Procedure, shortened: as §1

[4] = Quantitative High-Throughput drug screen in 47 multiple myeloma cell lines against the NCATS MIPE library collection: KMS27_JCRB cell viability assay (AID 1918970); also: nearly all actives have a fitted effect of over 30% in size; also: potency is read from the fitted curve at half-maximal effect
Procedure, shortened: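 Myeloma cells (500 per well) were exposed to MIPE 4.0 compounds for 48 h at 37 °C, 5% CO2; viability was read as ATP luminescence with CellTiter-Glo, normalized to DMSO-only (100%) and media-only (0%) wells.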

[5] = Quantitative High-Throughput drug screen in 47 multiple myeloma cell lines against the NCATS MIPE library collection: KMS12PE_JCRB cell viability assay (AID 1918972); also: nearly all actives have a fitted effect of over 30% in size; also: potency is read from the fitted curve at half-maximal effect
Procedure, shortened: (§2)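 Luminescent ATP measurement with CellTiter-Glo gives viability, scaled between DMSO-only wells (100%) and media-only wells (0%). Cells, 500 per well, faced library compounds for 48 hours at 37C.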

[6] = Quantitative High-Throughput drug screen in 47 multiple myeloma cell lines against the NCATS MIPE library collection: MOLP8_DSMZ cell viability assay (AID 1918977); also: nearly all actives have a fitted effect of over 45% in size; also: potency is read from the fitted curve at half-maximal effect
Procedure, shortened: (§3)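 qHTS format: cells plated (500/well), pin-dosed with MIPE 4.0 compounds, kept 48 h at 37 °C. Readout was CellTiter-Glo luminescence, median RLU.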

[7] = Quantitative High-Throughput drug screen in 47 multiple myeloma cell lines against the NCATS MIPE library collection: NCIH929_DSMZ cell viability assay (AID 1918978); also: nearly all actives have a fitted effect of over 35% in size
Procedure, shortened: as §3

[8] = Quantitative High-Throughput drug screen in 47 multiple myeloma cell lines against the NCATS MIPE library collection: OCIMY1_PLB cell viability assay (AID 1918979); also: nearly all actives have a fitted effect of over 35% in size
Procedure, shortened: as §3

[9] = Quantitative High-Throughput drug screen in 47 multiple myeloma cell lines against the NCATS MIPE library collection: LP1_DSMZ cell viability assay (AID 1918982); also: nearly all actives have a fitted effect of over 35% in size; also: potency is read from the fitted curve at half-maximal effect
Procedure, shortened: as §3

[10] = Quantitative High-Throughput drug screen in 47 multiple myeloma cell lines against the NCATS MIPE library collection: INA6_PLB cell viability assay (AID 1918965; also: nearly all actives have a fitted effect of over 55% in size; also: potency is read from the fitted curve at half-maximal effect)
Procedure, shortened: as §2

[11] = Quantitative High-Throughput drug screen in 47 multiple myeloma cell lines against the NCATS MIPE library collection: KMS26_JCRB cell viability assay (AID 1918975); also: nearly all actives have a fitted effect of over 45% in size; also: potency is read from the fitted curve at half-maximal effect
Procedure, shortened: (§4)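 Myeloma cell lines, 500 cells per well, exposed to MIPE 4.0 library compounds for 48 h at 37C, 5% CO2. Viability from ATP by CellTiter-Glo luminescence; normalised to DMSO (100%) and media-only (0%) wells.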

[12] = Quantitative High-Throughput drug screen in 47 multiple myeloma cell lines against the NCATS MIPE library collection: MMM1_PLB cell viability assay (AID 1918976); also: nearly all actives have a fitted effect of over 35% in size; also: potency is read from the fitted curve at half-maximal effect
Procedure, shortened: as §3

[13] = Quantitative High-Throughput drug screen in 47 multiple myeloma cell lines against the NCATS MIPE library collection: Karpas25_ECACC cell viability assay (AID 1918968; also: nearly all actives have a fitted effect of over 35% in size; also: potency is read from the fitted curve at half-maximal effect)
Procedure, shortened: as §1

[14] = Quantitative High-Throughput drug screen in 47 multiple myeloma cell lines against the NCATS MIPE library collection: KMS12BM_JCRB cell viability assay (AID 1918971); also: nearly all actives have a fitted effect of over 35% in size; also: potency is read from the fitted curve at half-maximal effect
Procedure, shortened: as §4

[15] = Quantitative High-Throughput drug screen in 47 multiple myeloma cell lines against the NCATS MIPE library collection: MM1S_ATCC cell viability assay (AID 1918980); also: nearly all actives have a fitted effect of over 45% in size; also: potency is read from the fitted curve at half-maximal effect
Procedure, shortened: as §3

[16] = Quantitative High-Throughput drug screen in 47 multiple myeloma cell lines against the NCATS MIPE library collection: MM1R_ATCC cell viability assay (AID 1918981); also: nearly all actives have a fitted effect of over 35% in size; also: potency is read from the fitted curve at half-maximal effect
Procedure, shortened: as §3

[17] = Quantitative High-Throughput drug screen in 47 multiple myeloma cell lines against the NCATS MIPE library collection: JIM1_ECACC cell viability assay (AID 1918964; also: potency is read from the fitted curve at half-maximal effect)
Procedure, shortened: as §1

[18] = Quantitative High-Throughput drug screen in 47 multiple myeloma cell lines against the NCATS MIPE library collection: KMS21BM_JCRB cell viability assay (AID 1918974); conditions: ATP luminescence, 48 h; viability: at 45.8 µM (top of the series); also: potency is read from the fitted curve at half-maximal effect
Procedure, shortened: as §1

[19] = Quantitative High-Throughput drug screen in 47 multiple myeloma cell lines against the NCATS MIPE library collection: KMS20_JCRB cell viability assay (AID 1918973); also: nearly all actives have a fitted effect of over 45% in size
Procedure, shortened: as §1

Measured: Potency

CCOc1cc(N)c(Cl)cc1C(=O)NCC1CN(Cc2ccc(F)cc2)CCO1 (stereo not given)
inactive: [1] | [2] | [3] | [4] | [5] | [6] | [7] | [8] | [9]

COC(=O)Nc1nc2ccc(S(=O)c3ccccc3)cc2[nH]1 (stereo not given)
inactive: [11] | [12]
active: [1] 20.9 µM | [10] 18.7 µM

CC(C)OC(=O)OCOP(=O)(CO[C@H](C)Cn1cnc2c(N)ncnc21)OCOC(=O)OC(C)C
active: [1] 16.6 µM | [2] 18.7 µM | [13] 14.8 µM | [14] 7.43 µM | [5] 29.6 µM | [15] 23.5 µM | [16] 11.8 µM
inactive: [9]

CCOC(=O)c1ccc(OC(=O)CCCCCN=C(N)N)cc1
inactive: [17] | [10] | [2] | [13] | [14] | [6] | [7] | [8] | [16] | [9]

CC(C)(Sc1cc(C(C)(C)C)c(O)c(C(C)(C)C)c1)Sc1cc(C(C)(C)C)c(O)c(C(C)(C)C)c1
active: [10] 4.69 µM | [15] 4.18 µM
inactive: [2] | [4] | [14] | [11] | [6] | [16] | [9]

CC[C@H](C)C(=O)O[C@H]1C[C@@H](C)C=C2C=C[C@H](C)[C@H](CC[C@@H]3C[C@@H](O)CC(=O)O3)[C@H]21
inactive: [4] | [5] | [8]
active: [10] 18.7 µM | [15] 16.6 µM | [16] 16.6 µM | [9] 20.9 µM

CCC(C)(C)c1ccc(CC(C)CN2C[C@@H](C)O[C@@H](C)C2)cc1 (stereo not given in full)
inactive: [17] | [7]

COc1ccc2cc3[n+](cc2c1OC)CCc1cc2c(cc1-3)OCO2
active: [17] 16.6 µM | [10] 6.62 µM | [2] 11.8 µM | [3] 14.8 µM | [13] 2.64 µM | [4] 16.6 µM | [14] 6.62 µM | [5] 16.6 µM | [18] 2.64 µM | [11] 5.9 µM | [6] 14.8 µM | [15] 14.8 µM | [9] 4.69 µM

CC(C)Cn1cnc2c(N)nc3ccccc3c21
inactive: [1] | [3] | [13] | [8] | [9]
active: [2] 18.7 µM | [14] 14.8 µM | [12] 16.6 µM | [15] 4.69 µM

CCn1cc(C(=O)O)c(=O)c2cc(F)c(N3CCN(C)CC3)cc21
active: [14] 2.64 µM
inactive: [1] | [3] | [13] | [4] | [5] | [11] | [6] | [7] | [16] | [9]

O=S(=O)(O)CCS
active: [4] 16.6 µM
inactive: [10] | [3] | [19] | [6] | [7] | [8] | [15] | [16] | [9]

Cc1ccnc2c1NC(=O)c1cccnc1N2C1CC1
inactive: [17] | [2] | [14] | [11] | [6] | [8] | [16] | [9]
active: [4] 1.87 µM | [15] 4.69 µM

O=C(O)C1CCCN(CCC=C(c2ccccc2)c2ccccc2)C1 (stereo not given)
inactive: [10] | [3] | [4] | [19] | [11] | [7]
active: [6] 0.0059 µM | [15] 9.35 µM
